Experimental data from PubChem BioAssay (NCATS).
Results filed as inconclusive are left out. Calls of active or inactive are those of the source. Calls follow the shape of the dose curve; as a rule, active = well fitted curve in the direction sought with a large enough effect; inconclusive = small, poorly fitted or top-dose-only effect, or another doubt; inactive = no such curve, though single readings can be large; an effect the other way counts as inactive or inconclusive. Where a SMILES comes first, the peptide text is derived from it. [ ]: non-standard residue; d: D form.

Key:
[1] = molecular target: Phospholipid hydroperoxide glutathione peroxidase GPX4 (Homo sapiens) (UniProt P36969); experiment: Primary qHTS Assay for Inhibitors of Recombinant Selenoprotein Glutathione Peroxidase 4 (GPX4) (AID 1845192); also: nearly all actives have a fitted effect of over 65% in size; as to activity change, negative = inhibition: series mostly up to about 50 µM; % is scaled to controls: 0 for no effect and ±100 for the full control effect
Chain of Phospholipid hydroperoxide glutathione peroxidase GPX4 (Homo sapiens) (P36969 whole entry, looked up): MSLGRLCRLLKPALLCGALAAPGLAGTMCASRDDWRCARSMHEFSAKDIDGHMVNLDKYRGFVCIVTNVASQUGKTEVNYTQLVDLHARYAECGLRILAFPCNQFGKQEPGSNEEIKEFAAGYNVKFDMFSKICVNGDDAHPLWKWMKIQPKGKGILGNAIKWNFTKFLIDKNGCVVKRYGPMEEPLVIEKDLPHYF
How it was run: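 Steps: GPX4 plus compound, 30 min RT; add GR/GSH/NADPH master mix; start with cumene hydroperoxide; read 340/450 nm fluorescence at 0 and 15 min. Finals were 200 nM GPX4, 1 mM GSH, 0.5 mM CHP, 0.5 mM NADPH, 100 nM GR.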

[2] = molecular target: Luciferin 4-monooxygenase (Photinus pyralis) (UniProt P08659); experiment: Primary firefly luciferase (FLuc) qHTS assay for identification of artifact compounds. (AID 1845220); also: nearly all actives have a fitted effect of over 60% in size;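 as to activity change, negative = inhibition: series mostly up to about 54 µM; plate controls were DMSO vehicle for no effect and no enzyme for full effect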
How it was run: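 Enzymatic FLuc inhibition assay: compounds pre-exposed to luciferin/ATP (10 uM each) for 15 min, then purified P. pyralis enzyme at 10 nM added. Read-out: luminescence at 5 min.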

[3] = Primary fluorescence-based thiol-reactive (MSTI) qHTS assay for identification of artifact compounds. (AID 1845221); also: nearly all actives have a fitted effect of over 65% in size; also: potency is read from the fitted curve at half-maximal effect;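 as to activity change, negative = thiol reactive: series mostly up to about 54 µM; thiol-reactive compounds lower the probe fluorescence signal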
How it was run: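 One-hour, room-temperature, dark incubation of compound with 4 uM MSTI in PBS (pH 7.4, 2% DMSO) precedes a fluorescence read at 525 nm excitation, 598 nm emission; Hill-equation fitting yields concentration-response values.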

[4] = system: Nanoluciferase (engineered Oplophorus gracilirostris luciferase); experiment: Primary Nanoluciferase (NLuc) qHTS assay for identification of artifact compounds. (AID 1845222);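 also: NLuc secreted into diluted conditioned medium of S16 cells; series mostly up to about 54 µM; 0% = DMSO and -100% = no enzyme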
How it was run: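 S16 cell supernatant NLuc, 1:55; cpds qHTS; 15 min RT dark; Nano-Glo substrate 1:100, 5 min; luminescence; Hill fit of % inhibition.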

[5] = Primary redox qHTS assay for identification of artifact compounds. (AID 1845223);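 also: 0% = DMSO and 100% = reference compound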
How it was run: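 Redox-cycling detection via DTT (250 uM final) oxidation coupled to Amplex Red (25 uM)/HRP (250 mU/mL) in HBSS. 15 min preincubation plus 30 min after DTT, room temperature. Ex/Em 525/598 nm; 4-parameter Hill fit against DMSO and 10 uM DA3003.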

CC(C)=CCC/C(C)=C/CC/C(C)=C/CC[C@]1(C)CCc2cc(O)cc(C)c2O1
inactive: Potency [1] | Potency [2] | Potency [3] | Potency [4] | Potency [5]

CCn1c2ccccc2c2cc(CNC)ccc21
inactive: Potency [1] | Potency [2] | Potency [3] | Potency [4] | Potency [5]

CC(=O)N[C@H](Cc1ccc(O)cc1)C(=O)N[C@H](CCCN=C(N)N)C(=O)N[C@H](Cc1ccccc1)C(N)=O (Ac-[dY]-[dR]-[dF]-NH2)
inactive: Potency [1] | Potency [2] | Potency [3] | Potency [4] | Potency [5]

CC(C)=CCC[C@](C)(O[C@@H]1O[C@H](CO[C@@H]2OC[C@@H](O)[C@H](O)[C@H]2O)[C@@H](O)[C@H](O)[C@H]1O)[C@H]1CC[C@]2(C)[C@@H]1[C@H](O)C[C@@H]1[C@@]3(C)CC[C@H](O[C@@H]4O[C@H](CO)[C@@H](O)[C@H](O)[C@H]4O[C@@H]4O[C@H](CO)[C@@H](O)[C@H](O)[C@H]4O)C(C)(C)[C@@H]3CC[C@]12C
inactive: Potency [1] | Potency [2] | Potency [3] | Potency [4] | Potency [5]

COC1(CC(C)C)NC(=O)C(O)(Cc2ccccc2)NC1=O (stereo not given)
inactive: Potency [1] | Potency [2] | Potency [3] | Potency [4] | Potency [5]

CC(=O)C1CCC2(C)C3=C(CCC12C)C1(C)CCC(=O)C(C)(C)C1CC3 (stereo not given)
inactive: Potency [1] | Potency [2] | Potency [3] | Potency [4] | Potency [5]

C=CC(C)(O)CC/C=C(/C)C(=O)OC1C(OC2OCC(OC3OC(CO)C(O)C(O)C3O)C(OC3OCC(O)C(OC4OC(C)C(O)C(O)C4O)C3O)C2O)COC(OC(=O)C23CCC(C)(C)CC2C2=CCC4C5(C)CCC(OC6OC(CO)C(OC7OC(CO)C(O)C(OC8OCC(O)C(O)C8O)C7O)C(O)C6O)C(C)(C)C5CCC4(C)C2(C)CC3O)C1O (stereo not given)
inactive: outcome [1] inactive [at 9.73 µM] | activity change, negative = inhibition [2] 3.07% [at 6.45 µM] | activity change, negative = thiol reactive [3] 146% [at 6.41 µM] | activity, negative = inhibition [4] 2.49% [at 6.45 µM] | redox activity (% of DA3003) [5] 3.8% [at 6.41 µM]

COc1cc([C@@H]2Oc3c(OC)cc(CCCO)cc3[C@@H]2CO[C@@H]2O[C@H](CO)[C@@H](O)[C@H](O)[C@H]2O)ccc1O
active: Potency [3] 4.12 µM
inactive: Potency [1] | Potency [2] | Potency [4] | Potency [5]

OC[C@H]1O[C@@H](OCCc2ccc(O)cc2)[C@H](O)[C@@H](O)[C@@H]1O
active: Potency [3] 11.9 µM
inactive: Potency [1] | Potency [2] | Potency [4] | Potency [5]

CC[C@H]1OC(=O)C[C@@H](O)[C@H](C)[C@@H](O[C@@H]2O[C@H](C)[C@@H](O)[C@H](N(C)C)[C@H]2O)[C@@H](CCN2C[C@H](C)C[C@H](C)C2)C[C@@H](C)C(=O)/C=C/C(C)=C/[C@@H]1CO[C@@H]1O[C@H](C)[C@@H](O)[C@@H](OC)[C@H]1OC
inactive: Potency [1] | Potency [2] | Potency [3] | Potency [4] | Potency [5]

C[C@H]1CN(C[C@H](Cc2ccccc2)C(=O)NCC(=O)O)CC[C@@]1(C)c1cccc(O)c1
inactive: Potency [1] | Potency [2] | Potency [3] | Potency [4] | Potency [5]

CC1(C)CC[C@]2(C(=O)O)CC[C@]3(C)C(=CCC4[C@@]5(C)C[C@H](O)[C@H](O[C@@H]6OC[C@H](O)[C@H](O)[C@H]6O)[C@@](C)(CO)C5CC[C@]43C)[C@@H]2C1 (stereo not given in full)
inactive: Potency [1] | Potency [2] | Potency [3] | Potency [4] | Potency [5]

Nc1nonc1C(=Nc1ccc(F)c(Cl)c1)NO
inactive: Potency [1] | Potency [2] | Potency [3] | Potency [4] | Potency [5]

O=S(=O)(Nc1ccc(C(O)(C(F)(F)F)C(F)(F)F)cc1)c1cccs1
inactive: Potency [1] | Potency [2] | Potency [3] | Potency [4] | Potency [5]

CC(C)C(C#N)O[C@@H]1O[C@H](CO[C@@H]2OC[C@](O)(CO)[C@H]2O)[C@@H](O)[C@H](O)[C@H]1O (stereo not given in full)
inactive: Potency [1] | Potency [2] | Potency [3] | Potency [4] | Potency [5]

CNC(=O)c1ccc(Nc2ncc(C(F)(F)F)c(NCc3nccnc3N(C)S(C)(=O)=O)n2)cc1
inactive: Potency [1] | Potency [2] | Potency [3] | Potency [4] | Potency [5]

CC1(C)CC(=O)N(CCCCN2CCN(c3ncccn3)CC2)C(=O)C1
inactive: Potency [1] | Potency [2] | Potency [3] | Potency [4] | Potency [5]

C=CC1(C)C=C2C(O)CC3C(C)(C(=O)O)CCCC3(C)C2CC1 (stereo not given)
inactive: Potency [1] | Potency [2] | Potency [3] | Potency [4] | Potency [5]

COc1cc(C[C@H]2COC(=O)[C@@H]2Cc2ccc(O)c(OC)c2)ccc1O
inactive: Potency [1] | Potency [2] | Potency [4] | Potency [5]
active: Potency [3] 14.7 µM

C[C@@H]1O[C@@H](O[C@H]2[C@H](O[C@H]3[C@H](O[C@H]4CC[C@@]5(C=O)C(CC[C@]6(C)C5CC=C5C7CC(C)(C)C[C@@H](O)[C@]7(C)CC[C@]56C)C4(C)C)O[C@H](C(=O)O)[C@@H](O)[C@@H]3O)OC[C@@H](O)[C@@H]2O)[C@H](O)[C@H](O)[C@H]1O (stereo not given in full)
inactive: Potency [1] | activity change, negative = inhibition [2] 0.64% [at 11.6 µM] | activity change, negative = thiol reactive [3] 114% [at 11.5 µM] | activity, negative = inhibition [4] 3.37% [at 11.6 µM] | redox activity (% of DA3003) [5] 8.98% [at 11.5 µM]
